Compound activity: PubChem, The Scripps Research Institute Molecular Screening Center
Only some compounds are listed: those with a hit (about 4.5% of all), similar ones and a draw of the others.
FXN GAA850 act: FXN promoter activators, primary screen, cell-based, luciferase luminescence, HEK293 lucGAA850. HEK293 lucGAA850 FXN promoter luciferase reporter, 24 h; percent of 10 µM SAHA response. activation, % at 6 µM. 0.56% of 360,000 active. AID 540364, 2011;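 active = activation above the average of all compounds screened plus 3 SD, cutoff fixed separately per campaign, cut at about 7.5% in these data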
hgDAF-12 ag: H. glycines DAF-12 receptor agonists, primary screen, cell-based, luminescence, HEK293, GAL4 fusion, UAS-luciferase; Nuclear hormone receptor DAF-12 (Heterodera glycines), GAL4 fusion; AID 687014, 2013; 1.8% of 370,000 active; activation, % at 6.8 µM; HEK293 GAL4-hgDAF12 UAS-luciferase reporter, agonist luminescence; normalized to butyrate control;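 active = activation above a cutoff set at the mean of all screened compounds plus 3 SD, cut at about 10% in these data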
DAX1 inh-1: DAX1 (NR0B1) inhibitors, primary screen, cell-based, HEK293, Gal4-DAX1, luciferase luminescence | AID 504766, 2011 | HEK293 Gal4-DAX1 luciferase reporter | Nuclear receptor subfamily 0 group B member 1 (Homo sapiens), P51843 | inhibition, % at 6.75 µM | 0.99% of 340,000 active;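 active = inhibition above the mean over all tested compounds plus 3 SD, cut at about 4.2% in these data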;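 also: inhibition shows as a rise in luminescence from relieved DAX1 repression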
Target sequence (P51843 207-470 limits assumed): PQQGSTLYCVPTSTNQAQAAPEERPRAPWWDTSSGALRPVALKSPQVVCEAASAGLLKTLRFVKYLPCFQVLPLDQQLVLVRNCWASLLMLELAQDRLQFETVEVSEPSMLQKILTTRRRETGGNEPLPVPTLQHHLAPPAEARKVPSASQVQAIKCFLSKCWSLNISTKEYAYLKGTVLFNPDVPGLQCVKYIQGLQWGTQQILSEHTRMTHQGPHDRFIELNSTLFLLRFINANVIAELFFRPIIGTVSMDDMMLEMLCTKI
DAX1 inh-2: DAX1 (NR0B1) inhibitors on StAR promoter, primary screen, cell-based, luminescence, SF-1 (NR5A1), full-length DAX-1. HEK293T StAR-luciferase reporter, SF-1/DAX-1 repression relief. inhibition, % at 6.8 µM. 1.1% of 370,000 active. AID 652010, 2013;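 active = inhibition above the mean over all tested compounds plus 3 SD, cut at about 3.6% in these data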;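 also: higher inhibition means more luminescence from relief of DAX-1 repression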
hcDAF12 agonist: H. contortus DAF-12 nuclear receptor activators, primary screen, cell-based, luminescence, HEK293, lit1-tk-luc reporter; HEK293 hcDAF-12 lit1-tk-luc reporter; 0% DMSO, 100% Δ7-dafachronic acid; 1.4% of 370,000 active; activation, % at 6.8 µM;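 active = activation above the mean of all tested compounds plus 3 SD, cut at about 5.5% in these data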
ssDAF-12 act: S. stercoralis DAF-12 nuclear receptor activators, primary screen, cell-based, luminescence, HEK293, GRIP1 co-expression, lit1-tk-luc | 1% of 370,000 active | activation, % at 6.8 µM | Nuclear hormone receptor DAF-12 (Strongyloides stercoralis) | HEK293 ssDAF-12/GRIP1 lit1-tk-luc reporter; % of 3 µM dafachronic acid response | AID 652126, 2013;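 active = activation above the mean over all tested compounds plus 3 SD, cut at about 0.9% in these data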
GAA30 counter: GAA30 FXN promoter activators, confirmation, counter-screen for GAA850 frataxin promoter activator project, cell-based, luminescence, HEK293, lucGAA30, triplicate; shares compounds with FXN GAA850 act; HEK293 lucGAA30 FXN promoter luciferase, 24 h; DMSO = 0%, 5 µM ipriflavone = 100%; activation, % at 6 µM; 66% of 1,900 active; AID 588350, 2011;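 active = mean activation above the mean of solvent-only control wells plus 3 SD, cut at about 22% in these data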;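 also: counterscreen of GAA850 promoter hits where activity marks nonselective or luminescence artifacts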
GAA850 confirm: FXN GAA850 promoter activators in reporter cells, confirmation, cell-based, luminescence, HEK293 lucGAA850, triplicate | shares compounds with FXN GAA850 act | HEK293 lucGAA850 FXN promoter luciferase reporter, 24 h; 100% = activation by SAHA | activation, % at 6 µM | 86% of 1,900 active;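 active = mean activation above a set limit taken from the primary screen, cut at about 8% in these data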
Each line names hits and unclear results; the compound was inactive in the other large screens (follow-up assays come after a bar, where shown).

CC(C)CC(=O)C1CCCN(C(=O)c2ccc3oc(Cc4ccccc4)nc3c2)C1 (stereo unspecified)	none
COc1ccc(C(=O)c2sc(Nc3ccccc3)nc2N)cc1OC	FXN GAA850 act 9.2 | GAA30 counter inactive | GAA850 confirm 37.8
NC(Cc1ccc(Cl)cc1)c1csc(NC(=O)Nc2ccccc2)n1 (stereo unspecified)	FXN GAA850 act 7.6 (no result: DAX1 inh-1) | GAA30 counter inactive | GAA850 confirm 11.2
O=C(NCc1ccco1)c1ccc(Cn2c(=O)c3ccccc3n(Cc3ccc(Cl)cc3)c2=O)cc1	FXN GAA850 act 13.9 | GAA30 counter 22.1 | GAA850 confirm 14.0
COC(=O)[C@]12C[C@H](CC(=O)N3CCCCC3)C(=O)N(CCC3=CCCCC3)C1=C[C@H](C(C)C)O[C@@H]2C1CC1	none (no result: FXN GAA850 act, DAX1 inh-1)
CN(C)CCSc1nnc(-c2ccccc2)o1	none
O=C(Nc1ccccc1)c1ccc(C(=O)Nc2ccccc2)nc1	none
C[C@H](O)[C@@H]1CN2CCc3c([nH]c4c(-c5ccccc5)cccc34)[C@@H]2C[C@@H]1N(C)C(=S)Nc1ccc(C#N)cc1	none (no result: FXN GAA850 act, DAX1 inh-1)
Cc1nn2cc(-c3ccc(Cl)cc3)cnc2c1Cl	FXN GAA850 act 7.7 | GAA30 counter 119.2 | GAA850 confirm 37.0
CC[C@H](CCC(=O)N(c1ccccc1)c1ccccc1)C1CC1	none (no result: FXN GAA850 act, DAX1 inh-1)
C[C@@H]1C(=O)N2N=Cc3cc4ccccc4cc3[C@H]2N2N=Cc3cc4ccccc4cc3[C@@H]12	none (no result: FXN GAA850 act, DAX1 inh-1)
Cc1cc(NS(=O)(=O)c2ccc(NC(=O)CSc3nnc(-c4ccco4)n3-c3ccc(Cl)cc3)cc2)nc(C)n1	none (no result: FXN GAA850 act, DAX1 inh-1)
Cc1ccc(N=Nc2c(O)n(CN3CCOCC3)c3ccccc23)cc1	FXN GAA850 act 7.7 (no result: hgDAF-12 ag, DAX1 inh-2, hcDAF12 agonist, ssDAF-12 act) | GAA30 counter 135.0 | GAA850 confirm 50.2
CCCC(=O)OC[C@H]1CN(C2CCCC2)S(=O)(=O)c2c(Oc3ccc(F)cc3OC)cccc2O1	none (no result: FXN GAA850 act, DAX1 inh-1)
CCOc1ccc2cc(C#N)c(SCC(=O)N3CCOCC3)nc2c1	FXN GAA850 act 9.7, hgDAF-12 ag 10.6 | GAA30 counter 133.1 | GAA850 confirm 45.6
COC(=O)[C@]12C[C@H](CC(=O)N3CCSCC3)C(=O)N(Cc3ccc(Cl)cc3Cl)C1=C[C@H](C(C)(C)C)O[C@@H]2C	none (no result: FXN GAA850 act, DAX1 inh-1)
Nc1nc(Nc2ccccc2)sc1C(=O)c1ccccc1	FXN GAA850 act 21.8 | GAA30 counter 102.4 | GAA850 confirm 107.3
COc1ccc(C(=O)c2sc(Nc3ccccc3F)nc2N)cc1	FXN GAA850 act 8.1 | GAA30 counter 81.4 | GAA850 confirm 42.5
COc1ccc(C(=O)CN2C(=O)COc3ccccc32)cc1	none
COc1cc2nc(=S)n3[nH]c(CCn4nc(C)cc4C)nc3c2cc1OC	FXN GAA850 act 18.9 | GAA30 counter 31.9 | GAA850 confirm 17.0
C=CCOC(=O)C1=C(C)NC(SCC(=O)Nc2nccs2)=C(C#N)C1c1ccc(Cl)cc1 (stereo unspecified)	FXN GAA850 act 9.6 | GAA30 counter inactive | GAA850 confirm 8.9
Cn1c(NC(=O)c2ccccc2NC(=O)C(C)(C)C)nc2ccccc21	none
c1ccc2oc(-c3ccn[nH]3)cc2c1	FXN GAA850 act 8.0, DAX1 inh-1 5.9 | GAA30 counter 121.8 | GAA850 confirm 38.4
Cc1ccccc1NC(=O)N1CCCC(c2nc(-c3ccc(C(C)C)cc3)no2)C1 (stereo unspecified)	FXN GAA850 act 9.2, hgDAF-12 ag 10.5 | GAA30 counter 61.5 | GAA850 confirm 28.0
CCc1ccc(Oc2cc(Cl)nc(N)n2)cc1	FXN GAA850 act 7.7 | GAA30 counter 103.2 | GAA850 confirm 35.8
O=C(NCc1ccco1)c1ccc(Cn2c(=O)c3ccccc3n(Cc3cccc(F)c3)c2=O)cc1	FXN GAA850 act 8.0 | GAA30 counter inactive | GAA850 confirm inactive
CC1(C)C2CCC(C2)C1(C)NC(=O)CNCC1CCCCC1 (stereo unspecified)	FXN GAA850 act 10.2 | GAA30 counter 30.2 | GAA850 confirm 14.3
CCC(=O)N1CCN(c2ccc(-n3c(=O)ccc4cnc5ccc(-c6cnc7ccccc7c6)cc5c43)cc2C(F)(F)F)CC1	none (no result: FXN GAA850 act, DAX1 inh-1)
COc1cccc(Cn2cc(COC(=O)NCC(C)C)nn2)c1	none (no result: FXN GAA850 act, DAX1 inh-1)
Cc1ccc(C(=O)c2sc3nc4c(cc3c2N)CCC4)cc1	FXN GAA850 act 8.4 | GAA30 counter 100.0 | GAA850 confirm 40.8
CCOC(=O)c1cc2c(=O)n3ccccc3nc2n(CCOC)c1=NC(=O)C(C)(C)C	FXN GAA850 act 10.0 | GAA30 counter 91.6 | GAA850 confirm 35.0
CCOc1ccc2nc(C)cc(Nc3cccc([N+](=O)[O-])c3)c2c1	FXN GAA850 act 7.7 | GAA30 counter 25.8 | GAA850 confirm 19.7
CCOC(=O)c1nc2sc3c(c2c(=O)[nH]1)CCC(C)C3 (stereo unspecified)	none
CCOC(=O)[C@H]1[C@H]2COc3ccc(C)cc3[C@@H]2N2C(=O)CN(C)C(=O)[C@@]12C	none
O=[N+]([O-])c1ccc(NN=Cc2ccccc2O)nc1	none
Cc1cc2c(c(=O)o1)[C@@]1(C(=O)N(C)c3c(Br)cccc31)C1=C(CCCC1=O)O2	none (no result: FXN GAA850 act, DAX1 inh-1)
CN(C)CCNc1ncnc2c1sc1nc(N3CCOCC3)c3c(c12)CC(C)(C)SC3	none
Cc1ccc(/C=C/C(=O)N2CCN(S(=O)(=O)c3ccc(C)c(C)c3)CC2)o1	FXN GAA850 act 7.6 | GAA30 counter inactive | GAA850 confirm inactive
COc1ccc(CN2CCCC(N3CCN(c4cccc(Cl)c4)CC3)C2)cc1OC (stereo unspecified)	none
N#Cc1ccccc1Cn1c(=O)n(Cc2ccc(C(=O)NCc3ccco3)cc2)c(=O)c2sccc21	FXN GAA850 act 11.8 | GAA30 counter 22.5 | GAA850 confirm 7.8
